The target in one experiment is Furin (Homo sapiens) (UniProt P09958). In words: Furin counterscreen qHTS for Zika virus inhibitors (AID 1347149). Note: nearly all actives have a fitted effect of over 70% in size. Note: potency is the fitted concentration of half-maximal effect. The gist of the method:
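Fluorogenic cleavage of BOC-RVRR-AMC (2 microM final, Km ~15 µM) was monitored (ex 340, em 450 nm) at 37C after 15 min RT preincubation of 5 nM furin with compounds in HEPES pH 7.0 buffer with CaCl2 and Triton X-100. Percent inhibition was fitted to a 4-parameter Hill curve.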
In general terms: Counterscreens check selectivity or assay interference.

Experiment [1] in a line: Confirmatory screen GU Rhodamine qHTS for Zika virus inhibitors qHTS (AID 1347157). Note: nearly all actives have a fitted effect of over 70% in size. The gist of the method: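 Compounds, tested up to 114 microM, were incubated for 15 minutes with 25 nM unlinked NS2B-NS3 protease at pH 8.0. Cleavage of 1.5 microM Rhodamine110 substrate was then followed by fluorescence for 15 minutes.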
Experiment [2] in a line: Tertiary RLuc qRT-PCR qHTS assay for Zika virus inhibitors (AID 1347169). Note: top concentration of the series differs between compounds; nearly all actives have a fitted effect of over 55% in size. In short, it runs like this:
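Vero cells (1,000/well) infected with recombinant ZIKV-RLuc (Cambodian) at MOI 1-2 after compound addition, 48-72 hrs at 37 degrees C. Live-cell Renilla luciferase substrate added; luminescence read after 1-1.5 hrs.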

The nature of experiment [3]: Confirmatory screen NINDS Rhodamine qHTS for Zika virus inhibitors (AID 1347161). Note: nearly all actives have a fitted effect of over 60% in size. Note: potency is the fitted concentration of half-maximal effect. The gist of the method: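 Enzyme (25 nM, linked NS2B-NS3) was preincubated 15 min with compound in 10 mM Tris-HCl pH 8.0, 0.01% Tween 20. Rhodamine110 substrate (1.5 microM) was then added and fluorescence read at start and after 15 min.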
(Quantitative high-throughput screening tests each substance at several concentrations.)

Experiment [4] addresses Calcium and integrin-binding protein 1 (Homo sapiens) (UniProt Q99828). In words: Primary qHTS for Identification of Calcium Integrin Binding Protein 1 (CIB1) Competitor (AID 1508620).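 Note: GST tagged CIB1 binding a fluorescein labelled alphaIIb integrin peptide tracer; top concentration of the series differs between compounds.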 In short, it runs like this:
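Fluorescence polarization competition: GST-tagged CIB1 (1 uM final) preincubated with compound 15 min at room temperature, then FITC-labelled alphaIIb peptide (100 nM final) added. After 15 min at room temperature, polarization read at Ex 480/Em 540.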

Experiment [5] in a line: ZIKV-mCherry secondary qHTS for Zika virus inhibitors (AID 1347158). Note: top concentration of the series differs between compounds. In short, it runs like this:
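Vero cells (5,000/well) were given compound, then infected with ZIKV-mCherry at MOI 1 for 48–72 h at 37 °C. After PFA fixation and Hoechst staining, imaging gave percent mCherry-positive cells. The positivity threshold was RFU above 450, 3 SD over negative controls.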

In experiment [6] the test system is Zika virus NS2B-NS3 protease (linked). In words: 384 well plate NINDS AMC confirmatory qHTS for Zika virus inhibitors (AID 1347163). Note: nearly all actives have a fitted effect of over 50% in size. Note: potency is the fitted concentration of half-maximal effect. In short, it runs like this: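 Linked NS2B-NS3 protease (final 5 nM, 30 nM or 60 nM) was preincubated with compounds (final up to 1 mM) for ~15 minutes. Ac-VKTGKR-AMC substrate (final 30 microM) then reacted for 25 minutes at room temperature in the dark. Fluorescence (ex 355/em 460 nm) was normalized to no-enzyme and no-inhibitor controls.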

The subject of experiment [7] is Zika virus NS2B-NS3 protease (linked construct). In words: 384 well plate NINDS Rhodamine confirmatory qHTS for Zika virus inhibitors (AID 1347164).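 Note: fluorescence from protease cleavage of Ac-LKRR-rhodamine 110 substrate; nearly all actives have a fitted effect of over 65% in size.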 Note: potency is the fitted concentration of half-maximal effect. The gist of the method:
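Linked NS2B-NS3 protease (final 5, 30 or 60 nM) preincubated ~15 minutes with compounds, then 10 microM Ac-LKRR-Rhodamine 110 added. Fluorescence (485/538 nm) read after 25 minutes at room temperature, normalized to no-enzyme and no-inhibitor controls.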

The target of experiment [8] is Cytochrome P450 1A2 (Homo sapiens) (UniProt P05177). In words: p450-cyp1a2 (AID 410; calls by dose curve). In short, it runs like this:
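20nM CYP1A2 with 100uM Luciferin-ME (at Km) in 100mM KPO4; compound preincubated 10 min, NADPH regeneration added, 60 min at room temperature. Luciferin quantified by luminescence after detection reagent; normalized to 57 uM furafylline.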

Experiment [9] concerns the target Glucocorticoid receptor (Homo sapiens) (UniProt P04150). In words: GR-GFP Redistribution (AID 450;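 active = compounds whose dose series gives a full or clear partial fitted curve of increased nuclear translocation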; note: potency is the fitted concentration of half-maximal effect). Conditions: U2OS GR-GFP nuclear translocation, laser cytometry, 2 h.
For experiment [10] the target is unchanged. Kind of experiment: GR-EFC Redistribution (AID 451; calls by dose curve; note: potency is the fitted concentration of half-maximal effect). The following applies: CHO-K1 GR-EFC translocation, beta-gal luminescence, 2 h. The gist of the method:
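CHO-K1 cells expressing nuclear EA and GR-ED fragments of b-gal; compounds titrated up to 46 uM final, 2 h at 37 C. GR nuclear translocation read as complemented b-gal luminescence after 1 h RT detection.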

For experiment [11], the target named is Mitogen-activated protein kinase 10 (Mus musculus) (UniProt Q61831). In words: JNK3 AlphaScreen Assay (AID 530; active = well fitted curve in either direction with a large enough effect, not every such curve was filed as active;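 note: kinase came from lysate of stimulated human HepG2 cells; signal reports phosphorylation of biotinylated GST-cJun 1-79 at Ser73 with 10 µM ATP; series mostly up to about 57 µM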). In short, it runs like this:
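Pre-activated (IL-1β/TNFα) JNK3 in HepG2 lysates phosphorylates biotin-GST-cJun(1-79), 10 uM ATP; anti-phospho-cJun(Ser73) AlphaScreen read at room temperature, pH 7.6 Tris buffer. Compounds pre-incubated 15 min as titrations.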

Experiment [12] deals with Cytochrome P450 3A4 (Homo sapiens) (UniProt P08684). Kind of experiment: qHTS Assay for Activators of Cytochrome P450 3A4 (AID 885). Note: nearly all actives have a fitted effect of over 65% in size. The gist of the method: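 Human CYP3A4 (20 nM) with Luciferin-PPXE at 25 uM (its KM) in 200 mM KPO4; 10 min compound preincubation, then NADPH regeneration and 60 min reaction at RT. Luciferin read by luminescence; normalized to 57 uM ketoconazole full inhibition.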

The target of experiment [13] is DNA dC->dU-editing enzyme APOBEC-3G (Homo sapiens) (UniProt Q9HC16). Kind of experiment: qHTS for inhibitors of Vif-A3G interactions: Validation (AID 588379). The gist of the method:
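HeLa cells stably expressing Vif and A3G-eYFP, 700 cells/well, incubated overnight at 37 deg C, then exposed to compound overnight at 37 deg C. Inhibition of Vif-mediated degradation read as increased yellow fluorescence (Ex 488/Em 500-530) by laser-scanning cytometry.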

Experiment [14] deals with Zika virus NS2B-NS3 protease (unlinked). Kind of experiment: Optimization of GU AMC qHTS for Zika virus inhibitors: Unlinked NS2B-NS3 protease assay (AID 1347151). Note: potency is the fitted concentration of half-maximal effect; nearly all actives have a fitted effect of over 80% in size. The gist of the method:
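Noncovalent NS2B hydrophilic domain–NS3 protease complex (25 nM final) in 10 mM Tris-HCl pH 8.0, 0.01% Tween 20; AMC substrate, room temperature 15 min (~20% conversion); fluorescence change normalized, 4-parameter Hill fit.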

For experiment [15], the system named is Zika virus NS2B-NS3 protease. Kind of experiment: Primary screen GU AMC qHTS for Zika virus inhibitors (AID 1347154). Note: nearly all actives have a fitted effect of over 70% in size. The gist of the method:
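Unlinked Zika NS2B hydrophilic domain–NS3 protease complex at 25 nM in 10 mM Tris-HCl pH 8.0, 0.01% Tween 20, with an AMC peptide substrate. Fluorescence change (340/450 nm) over 15 min at room temperature, normalized to controls, fitted to 4-parameter Hill.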

A short description of experiment [16]: HepG2 cells viability qHTS for Zika virus inhibitors (AID 1347168). In short, it runs like this: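 Cells seeded at 2.5 x 10^5 cells/mL in DMEM with 4% FBS and attached overnight at 37 degrees C, then exposed to compound for 24 to 48 hours. Viability read as ATP content by CellTiter Glo luminescence.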
A short description of experiment [17]: Primary qHTS for small molecule stabilizers of the endoplasmic reticulum resident proteome: Secreted ER Calcium Modulated Protein (SERCaMP) assay (AID 1508630). In short, it runs like this: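 GLuc-SERCaMP-expressing SH-SY5Y cells, pretreated 16 h with compound, are challenged with thapsigargin to empty ER calcium stores; after 4 h, coelenterazine is added directly to the medium and luminescence is imaged.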

This passage reports Potency and outcome results from PubChem BioAssay (NCATS).

A number with no mark means an inactive call. Results filed as inconclusive are left out. Calls of active or inactive are those of the source. Unless noted, calls come from the whole dose curve; as a rule, active = well fitted curve in the direction sought with a large enough effect; inconclusive = small, poorly fitted or top-dose-only effect, or another doubt; inactive = no such curve, though single readings can be large; an effect the other way counts as inactive or inconclusive. Numbered stars: 1 amine (or outer) side, 2 acyl side, 3 side chain; on linkers, the order of the positions; unused ones are H or OH. Bridge positions count the residues as written; N and C are the ends. Square brackets hold non-standard residues; d marks the D form. Peptide text beside a SMILES is read from it. I, II: the chains in the order shown. Actinocin(9to1) = Cc1c2oc3c(C)ccc(C(=O)[*:1])c3nc-2c(C(=O)[*:2])c(N)c1=O; aThr = C[C@H](O)[C@H](N)C(=O)O; NMeV = CN[C@H](C(=O)O)C(C)C; Sar = CNCC(=O)O A value given as a limit tells only on which side of the number the result lay.

Sequence of Furin (Homo sapiens) (P09958 whole entry, looked up): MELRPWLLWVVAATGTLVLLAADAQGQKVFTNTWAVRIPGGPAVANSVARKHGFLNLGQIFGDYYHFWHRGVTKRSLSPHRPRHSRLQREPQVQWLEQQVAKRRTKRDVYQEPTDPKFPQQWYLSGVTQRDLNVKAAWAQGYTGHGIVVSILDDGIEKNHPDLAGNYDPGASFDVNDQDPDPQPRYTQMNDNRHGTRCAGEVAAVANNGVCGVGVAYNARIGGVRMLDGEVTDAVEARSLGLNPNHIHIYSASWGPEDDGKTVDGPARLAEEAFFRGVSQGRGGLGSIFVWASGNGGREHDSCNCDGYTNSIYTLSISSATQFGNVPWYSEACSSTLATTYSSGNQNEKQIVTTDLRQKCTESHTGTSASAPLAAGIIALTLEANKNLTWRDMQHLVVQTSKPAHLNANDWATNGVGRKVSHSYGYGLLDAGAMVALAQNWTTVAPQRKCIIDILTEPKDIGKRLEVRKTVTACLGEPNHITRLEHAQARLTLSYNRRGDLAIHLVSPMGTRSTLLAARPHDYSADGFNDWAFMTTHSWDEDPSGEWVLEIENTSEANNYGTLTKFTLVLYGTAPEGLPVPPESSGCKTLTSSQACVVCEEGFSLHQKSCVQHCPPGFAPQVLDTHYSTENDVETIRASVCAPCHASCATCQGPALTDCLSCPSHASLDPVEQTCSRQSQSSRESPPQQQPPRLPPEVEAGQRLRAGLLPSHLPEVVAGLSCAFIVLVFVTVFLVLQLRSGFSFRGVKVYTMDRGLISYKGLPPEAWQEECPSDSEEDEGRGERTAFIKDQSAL
Sequence of Glucocorticoid receptor (Homo sapiens) (P04150 whole entry, looked up): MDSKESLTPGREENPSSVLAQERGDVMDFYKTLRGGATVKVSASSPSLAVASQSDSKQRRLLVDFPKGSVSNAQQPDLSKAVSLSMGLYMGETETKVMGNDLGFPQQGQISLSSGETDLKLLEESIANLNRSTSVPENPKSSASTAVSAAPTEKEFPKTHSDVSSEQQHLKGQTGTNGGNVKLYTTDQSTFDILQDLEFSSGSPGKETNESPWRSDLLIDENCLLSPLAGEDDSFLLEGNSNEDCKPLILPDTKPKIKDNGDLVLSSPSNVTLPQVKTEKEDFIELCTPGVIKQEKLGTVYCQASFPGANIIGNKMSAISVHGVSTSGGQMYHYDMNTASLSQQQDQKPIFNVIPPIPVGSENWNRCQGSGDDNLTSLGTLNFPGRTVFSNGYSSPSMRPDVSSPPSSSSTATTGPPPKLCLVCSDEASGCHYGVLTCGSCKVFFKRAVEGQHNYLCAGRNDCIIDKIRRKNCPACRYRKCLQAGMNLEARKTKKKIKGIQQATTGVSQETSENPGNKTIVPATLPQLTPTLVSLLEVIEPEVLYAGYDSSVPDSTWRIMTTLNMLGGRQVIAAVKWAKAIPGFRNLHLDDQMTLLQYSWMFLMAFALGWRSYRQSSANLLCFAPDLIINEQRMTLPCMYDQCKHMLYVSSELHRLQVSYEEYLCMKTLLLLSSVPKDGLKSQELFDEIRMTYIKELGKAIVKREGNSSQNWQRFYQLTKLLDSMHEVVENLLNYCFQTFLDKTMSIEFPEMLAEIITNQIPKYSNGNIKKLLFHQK
Sequence of Cytochrome P450 1A2 (Homo sapiens) (P05177 whole entry, looked up): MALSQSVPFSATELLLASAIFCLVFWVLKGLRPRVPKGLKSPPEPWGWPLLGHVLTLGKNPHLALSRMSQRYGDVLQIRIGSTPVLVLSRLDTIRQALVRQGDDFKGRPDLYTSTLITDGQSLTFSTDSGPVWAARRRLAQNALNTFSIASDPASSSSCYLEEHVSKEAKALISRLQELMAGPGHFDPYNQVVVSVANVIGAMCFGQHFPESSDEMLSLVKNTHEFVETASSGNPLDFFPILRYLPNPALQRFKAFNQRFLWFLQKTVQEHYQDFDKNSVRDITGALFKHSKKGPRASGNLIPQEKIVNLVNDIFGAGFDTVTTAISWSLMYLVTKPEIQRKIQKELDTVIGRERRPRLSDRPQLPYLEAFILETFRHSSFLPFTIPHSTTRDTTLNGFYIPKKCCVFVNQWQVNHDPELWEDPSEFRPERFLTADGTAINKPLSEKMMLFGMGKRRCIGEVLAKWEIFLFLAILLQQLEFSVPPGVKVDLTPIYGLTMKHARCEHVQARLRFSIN
Sequence of DNA dC->dU-editing enzyme APOBEC-3G (Homo sapiens) (Q9HC16 whole entry, looked up): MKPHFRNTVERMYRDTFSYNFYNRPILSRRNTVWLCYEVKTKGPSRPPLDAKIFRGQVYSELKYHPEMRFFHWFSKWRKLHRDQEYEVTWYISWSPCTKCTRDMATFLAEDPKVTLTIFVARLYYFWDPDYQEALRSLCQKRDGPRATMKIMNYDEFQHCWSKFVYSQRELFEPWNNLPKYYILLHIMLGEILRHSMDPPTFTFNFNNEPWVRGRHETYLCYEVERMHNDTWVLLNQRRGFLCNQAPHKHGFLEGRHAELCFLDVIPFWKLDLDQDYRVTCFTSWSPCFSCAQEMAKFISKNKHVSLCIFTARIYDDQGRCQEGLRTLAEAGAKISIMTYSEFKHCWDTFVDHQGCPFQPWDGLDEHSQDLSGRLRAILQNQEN
Sequence of Cytochrome P450 3A4 (Homo sapiens) (P08684 whole entry, looked up): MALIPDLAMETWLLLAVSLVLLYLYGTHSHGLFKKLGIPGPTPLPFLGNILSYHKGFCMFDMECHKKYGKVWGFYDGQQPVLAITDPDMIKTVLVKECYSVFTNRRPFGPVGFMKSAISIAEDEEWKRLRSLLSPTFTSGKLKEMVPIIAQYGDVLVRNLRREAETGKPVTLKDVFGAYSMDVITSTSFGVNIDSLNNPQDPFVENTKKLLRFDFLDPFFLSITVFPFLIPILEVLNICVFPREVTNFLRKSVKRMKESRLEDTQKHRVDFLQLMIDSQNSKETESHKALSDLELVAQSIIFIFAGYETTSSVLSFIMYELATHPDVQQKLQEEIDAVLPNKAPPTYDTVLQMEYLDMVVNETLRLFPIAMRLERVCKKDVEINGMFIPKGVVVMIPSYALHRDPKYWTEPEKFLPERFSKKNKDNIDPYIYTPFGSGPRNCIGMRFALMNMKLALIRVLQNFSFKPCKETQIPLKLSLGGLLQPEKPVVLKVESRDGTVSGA
Sequence of Calcium and integrin-binding protein 1 (Homo sapiens) (Q99828 whole entry, looked up): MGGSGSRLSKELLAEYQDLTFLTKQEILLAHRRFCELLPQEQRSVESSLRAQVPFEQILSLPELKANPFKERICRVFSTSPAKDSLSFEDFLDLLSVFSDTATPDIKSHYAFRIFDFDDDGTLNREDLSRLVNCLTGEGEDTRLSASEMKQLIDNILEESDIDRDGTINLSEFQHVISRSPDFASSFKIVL

Turning to `CC(C)c1nn2c(=O)cc(COC(=O)c3ccc(NC(=O)CCc4ccccc4)cc3)nc2s1`, the Potency entry (with Furin (Homo sapiens); in [1]; in [2]) was “inactive” in each case.

`O=C(OCC#CCSc1nnc(-c2ccccc2F)o1)c1ccc(F)cc1`: the Potency entry (with Furin (Homo sapiens); in experiment [1]; in [3]; in [2]) was “inactive” each time. Besides, in [4], the outcome was inactive.

On to `COc1ccc(S(=O)(=O)c2c(O)c(C)cc(NS(=O)(=O)c3ccc(Cl)cc3)c2C(C)C)cc1`, for which the Potency result (with Furin (Homo sapiens); in experiment [1]; in experiment [2]) was “inactive” throughout.

On to `O=C(COc1ccc(F)cc1)Nc1ccc(C(=O)OCc2cc(=O)n3nc(C4CC4)sc3n2)cc1`, for which the Potency entry (with Furin (Homo sapiens); in experiment [1]; in experiment [2]) was “inactive” in each case.

Consider `O=C(Nc1ccc(C(=O)OCc2cc(=O)n3c4c(sc3n2)CCCC4)cc1)c1ccc(Cl)cc1`, for which, in the experiment with Furin (Homo sapiens), the Potency is 46.9 µM (active). Besides, the Potency result in experiment [1] and in experiment [2] was “inactive” each time.

For `CC(C)c1nn2c(=O)cc(COC(=O)c3ccc(NC(=O)COc4ccccc4)cc3)nc2s1`, the Potency result (with Furin (Homo sapiens); in experiment [1]; in experiment [2]) was “inactive” throughout.

As for `CCCCc1nn2c(=O)cc(COC(=O)c3cccc(NC(=O)c4cccc(Cl)c4)c3)nc2s1`, the Potency in the experiment with Furin (Homo sapiens) is 29.6 µM (active). Also, the Potency result in experiment [1] and in experiment [2] was “inactive” each time.

For the compound `Cc1nn2c(=O)cc(COC(=O)c3ccc(NC(=O)c4ccc(C(C)(C)C)cc4)cc3)nc2s1`, the figures for the Potency (in the experiment with Furin (Homo sapiens); in [3]) were 52.7 µM (active) and 39.8 µM (active), respectively.

As for `Cc1cccc(C(=O)Nc2ccc(C(=O)OCc3cc(=O)n4nc(C5CC5)sc4n3)cc2)c1`, the Potency with Furin (Homo sapiens) is 26.4 µM (active). The Potency result in experiment [5], in [6] and in [2] was “inactive” throughout.

Regarding `CC(C)c1ccc(NC(=O)c2ccc3oc(=O)c(S(=O)(=O)c4ccc(F)cc4)cc3c2)cc1`, the Potency result (with Furin (Homo sapiens); in [5]; in experiment [6]) was “inactive” each time. Moreover, the Potency in experiment [3] was 56.2 µM (active).

As to `Cc1oc2c(cc(NS(=O)(=O)c3ccc(F)cc3)c3ccccc32)c1C(=O)OCc1ccccc1`, the Potency entry (with Furin (Homo sapiens); in experiment [5]) was “inactive” throughout. Moreover, the Potency in experiment [7] is 158 µM (active).

Consider `Fc1cc(C2=Nn3c(COc4ccc(Cl)cc4Cl)nnc3S/C2=C\c2ccc(-c3ccc(Cl)cc3)o2)c(Cl)cc1Cl`, for which the Potency entry (in the experiment with Furin (Homo sapiens); in [5]; in [7]) was “inactive” in each case. Besides, the Potency in experiment [6] is 158 µM (active).

`O=C(O)COc1ccc(-c2nccc3c2C(=O)N(Cc2cccc(C(F)(F)F)c2)CC(COc2ccc4cnccc4c2)O3)cc1` (stereo unspecified): the Potency with Furin (Homo sapiens) is 62.2 µM (active); in [7], 35.5 µM (active). The Potency result in experiment [2] was “inactive”.

For `Cc1c2oc3c(C)ccc(C(=O)N[C@@H]4C(=O)N[C@@H](C(C)C)C(=O)N5CCC[C@@H]5C(=O)N(C)CC(=O)N(C)[C@@H](C(C)C)C(=O)O[C@H]4C)c3nc-2c(C(=O)N[C@@H]2C(=O)N[C@@H](C(C)C)C(=O)N3CCC[C@@H]3C(=O)N(C)CC(=O)N(C)[C@@H](C(C)C)C(=O)O[C@H]2C)c(N)c1=O` (I: [aThr]V[dP][Sar][NMeV] / II: [aThr]V[dP][Sar][NMeV]; ester I:1-I:C, II:1-II:C; linker I:N-II:N via Actinocin(9to1)), the Potency result in [8], in experiment [11], in experiment [12], in [13], in experiment [15] and in experiment [16] was “inactive” each time. Besides, the Potency result in experiment [17] was “inactive”. Moreover, the Potency in experiment [9] was over 46 µM; in [10], over 46 µM; in [14], 27.1 µM (active).

On to `COc1ccc(NS(=O)(=O)c2ccc(NS(=O)(=O)c3ccc4c(c3)OCCO4)cc2)cc1`, for which the Potency entry with Furin (Homo sapiens) is “inactive”. Also, the Potency in [6] was 355 µM (active); in experiment [7] it was 141 µM (active).
